Laboratory results from the supplement of paper PMC10849652.
Targets with a hit are over-represented here; the source holds about 7,900 in all. About 0.6% of all pairs of compound and target were hits.

Assays:
Assay in all cases: log2 fold change, soluble protein after heating vs DMSO (PISA); higher = thermal stabilisation; K562 cells, 10 uM, 30 min; active = over 0.2 and 3.5 SD of the protein, either way, in both replicates (recomputed)
erlotinib = compound: C#Cc1cccc(Nc2ncnc3cc(OCCOC)c(OCCOC)cc23)c1 [erlotinib]
Summary of the method: (§1)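 Values are thermal stability changes relative to control samples and are taken from duplicates. They are stated as log2 fold changes. Before quantification by TMTpro 16plex LC-MS/MS with equalised channel sums, K562 cells at 2×10^6 cells/mL were treated with 10 μM compound for 30 min, heated in aliquots for 3 min across 48°C-58°C, pooled, extracted in PBS with 0.5% NP-40 at 4°C, and centrifuged at 21,000xg for 90 min to give the soluble supernatant.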

[1] = compound: C/C(=N\NC(=O)C1=CC(=CC=C1)S(=O)(=O)N2CCOCC2)/C3=C(C=CC(=C3)Cl)O
Summary of the method: as §1

[2] = compound: C1=CC(=C(C=C1Cl)C2=NC3=NC=CN=C3C(=N2)NC4=CC=NC=C4)F
Summary of the method: as §1

[3] = compound: C1=CC(=CC=C1C2=NC3=C(N2)C=C(C=C3)C(=O)N)OC4=CC=C(C=C4)Cl
Summary of the method: as §1

[4] = compound: C1=CC2=C(C=CC(=C2)/C=C\3/C(=O)NC(=NCC4=CC=CS4)S3)N=C1
Summary of the method: as §1

[5] = compound: C1=CC2=NC=CN=C2C=C1/C=C/3\C(=O)NC(=O)S3
Summary of the method: as §1

[6] = compound: C1=CC=C(C=C1)C2=NC(=C(N2)C3=CC=NC=C3)C4=CC(=C(C=C4)Cl)O
Summary of the method: as §1

[7] = compound: C1=CC=C2C(=C1)C3=NNC4=CC=CC(=C43)C2=O
Summary of the method: as §1

[8] = compound: C1CCN(C1)C(=O)NC2=CC=CC(=C2)NC3=NC=C(C(=N3)NCCC4=CN=CN4)Br
Summary of the method: as §1

[9] = compound: C1CN(CCC1(CC2=CC=C(C=C2)Cl)N)C3=NC=NC4=C3C=CN4
Summary of the method: as §1

Measured: log2 fold change

SRP68 (UniProt Q9UHB9)
inactive: erlotinib 0.047 | [1] 0.034 | [2] -0.043 | [3] -0.071 | [4] 0.011 | [5] 0.01 | [6] 0.002 | [7] -0.087 | [8] 0.015 | [9] -0.107

TBC1D5 isoform 2 (UniProt Q92609)
inactive: erlotinib 0.019 | [1] 0.111 | [2] -0.03 | [3] -0.041 | [4] 0.044 | [5] 0.032 | [6] -0.049 | [7] 0.027 | [8] -0.003 | [9] -0.078

STRN (UniProt O43815)
inactive: erlotinib -0.03 | [1] 0 | [2] 0.033 | [3] 0.013 | [4] -0.008 | [5] 0.005 | [7] 0.025 | [8] -0.124 | [9] 0.053
active: [6] 0.213

SLC30A7 (UniProt Q8NEW0)
inactive: erlotinib -0.004 | [1] 0.175 | [2] 0.062 | [3] 0.006 | [4] -0.086 | [5] 0.077 | [6] 0.109 | [7] 0.004 | [8] 0.016 | [9] 0.132

SRFBP1 (UniProt Q8NEF9)
UniProt Q8NEF9, sequence (Q8NEF9 whole entry, looked up): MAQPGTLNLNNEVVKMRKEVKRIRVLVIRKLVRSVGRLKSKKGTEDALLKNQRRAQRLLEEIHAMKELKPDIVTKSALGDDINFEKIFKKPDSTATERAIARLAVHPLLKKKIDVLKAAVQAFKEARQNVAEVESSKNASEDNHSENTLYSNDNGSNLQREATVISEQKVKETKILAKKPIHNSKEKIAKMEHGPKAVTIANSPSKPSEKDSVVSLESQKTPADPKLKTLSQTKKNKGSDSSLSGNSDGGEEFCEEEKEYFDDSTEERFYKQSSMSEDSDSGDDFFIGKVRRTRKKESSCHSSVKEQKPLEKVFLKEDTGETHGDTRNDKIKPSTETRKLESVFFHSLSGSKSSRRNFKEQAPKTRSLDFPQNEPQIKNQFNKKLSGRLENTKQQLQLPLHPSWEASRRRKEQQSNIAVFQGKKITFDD
inactive: erlotinib -0.256 | [1] -0.082 | [2] -0.114 | [3] 0.039 | [4] -0.03 | [5] 0.104 | [6] -0.08 | [7] 0.082 | [8] 0.069 | [9] -0.065

TM9SF4 (UniProt Q92544)
UniProt Q92544, sequence (Q92544 whole entry, looked up): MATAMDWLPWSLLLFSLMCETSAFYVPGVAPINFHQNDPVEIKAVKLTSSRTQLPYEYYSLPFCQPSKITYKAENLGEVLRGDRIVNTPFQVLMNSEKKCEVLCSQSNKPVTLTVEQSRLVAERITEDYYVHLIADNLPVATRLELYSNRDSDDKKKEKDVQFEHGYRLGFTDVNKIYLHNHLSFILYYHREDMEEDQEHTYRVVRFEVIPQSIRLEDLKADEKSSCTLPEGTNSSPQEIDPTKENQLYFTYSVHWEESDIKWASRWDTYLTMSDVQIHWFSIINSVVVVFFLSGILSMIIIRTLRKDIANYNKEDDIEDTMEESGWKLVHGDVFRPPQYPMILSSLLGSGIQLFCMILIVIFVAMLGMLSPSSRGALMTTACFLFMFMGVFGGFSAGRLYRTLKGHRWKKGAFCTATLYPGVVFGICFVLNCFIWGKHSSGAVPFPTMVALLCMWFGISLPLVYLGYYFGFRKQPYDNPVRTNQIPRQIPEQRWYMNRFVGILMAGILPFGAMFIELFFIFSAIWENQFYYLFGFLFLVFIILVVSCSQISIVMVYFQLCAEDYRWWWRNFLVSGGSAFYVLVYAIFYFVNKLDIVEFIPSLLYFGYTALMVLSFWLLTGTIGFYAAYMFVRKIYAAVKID
inactive: erlotinib -0.015 | [1] 0.011 | [2] -0.006 | [3] 0.052 | [4] -0.054 | [5] -0.002 | [6] 0.008 | [7] 0.038 | [8] -0.012 | [9] 0.066

SPR (UniProt P35270)
active: [6] 0.732
inactive: erlotinib 0.018 | [1] -0.089 | [2] -0.01 | [3] 0.005 | [4] 0.115 | [5] 0.016 | [7] 0.096 | [8] 0.02 | [9] 0.034

SUPT5H (UniProt O00267)
inactive: erlotinib 0.05 | [1] 0.084 | [2] 0.065 | [3] 0.011 | [4] 0.017 | [5] 0.021 | [6] 0.02 | [7] 0.006 | [8] -0.017 | [9] 0.011

SYMPK (UniProt Q92797)
UniProt Q92797, sequence (Q92797 whole entry, looked up): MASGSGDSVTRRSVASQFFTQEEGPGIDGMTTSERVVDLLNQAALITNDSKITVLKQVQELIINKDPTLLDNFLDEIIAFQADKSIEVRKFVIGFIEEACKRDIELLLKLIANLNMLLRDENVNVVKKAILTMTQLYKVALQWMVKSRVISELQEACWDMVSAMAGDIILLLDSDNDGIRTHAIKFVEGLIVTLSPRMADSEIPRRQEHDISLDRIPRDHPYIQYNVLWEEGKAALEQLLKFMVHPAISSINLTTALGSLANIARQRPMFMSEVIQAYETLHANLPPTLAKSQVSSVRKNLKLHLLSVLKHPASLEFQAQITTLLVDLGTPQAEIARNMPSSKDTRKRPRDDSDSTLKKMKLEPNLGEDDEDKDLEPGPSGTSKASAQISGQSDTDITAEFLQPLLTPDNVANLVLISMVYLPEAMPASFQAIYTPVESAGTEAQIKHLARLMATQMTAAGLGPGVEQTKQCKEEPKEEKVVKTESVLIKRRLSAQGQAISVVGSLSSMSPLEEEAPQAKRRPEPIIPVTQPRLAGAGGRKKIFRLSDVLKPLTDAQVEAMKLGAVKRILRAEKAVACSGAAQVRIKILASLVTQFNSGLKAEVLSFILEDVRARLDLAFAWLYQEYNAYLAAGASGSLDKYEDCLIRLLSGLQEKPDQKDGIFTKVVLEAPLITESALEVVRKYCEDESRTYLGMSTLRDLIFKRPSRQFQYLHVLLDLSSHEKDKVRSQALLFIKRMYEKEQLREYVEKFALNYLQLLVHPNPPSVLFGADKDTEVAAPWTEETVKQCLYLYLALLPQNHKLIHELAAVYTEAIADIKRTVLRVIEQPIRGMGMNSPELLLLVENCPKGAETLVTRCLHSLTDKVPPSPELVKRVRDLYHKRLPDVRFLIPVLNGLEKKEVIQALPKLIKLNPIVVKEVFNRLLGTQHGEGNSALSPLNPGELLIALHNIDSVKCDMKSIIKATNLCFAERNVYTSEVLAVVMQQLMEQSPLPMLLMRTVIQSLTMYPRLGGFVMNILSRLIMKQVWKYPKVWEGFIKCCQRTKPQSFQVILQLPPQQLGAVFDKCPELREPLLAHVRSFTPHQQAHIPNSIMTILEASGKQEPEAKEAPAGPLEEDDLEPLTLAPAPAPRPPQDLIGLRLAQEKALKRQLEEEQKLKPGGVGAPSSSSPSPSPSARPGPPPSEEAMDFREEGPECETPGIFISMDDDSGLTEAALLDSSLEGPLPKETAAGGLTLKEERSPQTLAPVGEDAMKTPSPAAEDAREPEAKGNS
inactive: erlotinib -0.005 | [1] 0.179 | [2] 0.005 | [3] -0.114 | [4] 0.189 | [5] 0.033 | [6] 0.093 | [7] -0.065 | [8] -0.101 | [9] 0.04

SLC25A39 (UniProt Q9BZJ4)
UniProt Q9BZJ4, sequence (Q9BZJ4 whole entry, looked up): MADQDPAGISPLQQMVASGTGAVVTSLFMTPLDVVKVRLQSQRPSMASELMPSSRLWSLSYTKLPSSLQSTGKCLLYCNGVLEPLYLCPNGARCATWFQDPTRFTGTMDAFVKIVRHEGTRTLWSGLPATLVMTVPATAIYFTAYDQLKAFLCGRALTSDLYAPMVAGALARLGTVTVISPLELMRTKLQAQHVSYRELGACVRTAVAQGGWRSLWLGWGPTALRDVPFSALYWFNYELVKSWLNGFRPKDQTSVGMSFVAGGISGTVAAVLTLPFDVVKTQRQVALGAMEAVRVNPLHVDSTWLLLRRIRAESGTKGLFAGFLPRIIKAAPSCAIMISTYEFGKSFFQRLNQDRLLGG
inactive: erlotinib -0.072 | [1] -0.217 | [2] 0.038 | [3] 0.062 | [4] 0.193 | [5] 0.118 | [6] -0.042 | [7] -0.046 | [8] -0.186 | [9] 0.112

SNX6 (UniProt Q9UNH7)
inactive: erlotinib 0.093 | [1] 0.056 | [2] 0.035 | [3] 0.017 | [4] 0.042 | [5] -0.057 | [6] -0.053 | [7] -0.159 | [8] 0.053 | [9] -0.018

SSX2 (UniProt Q16385)
UniProt Q16385, sequence (Q16385 whole entry, looked up): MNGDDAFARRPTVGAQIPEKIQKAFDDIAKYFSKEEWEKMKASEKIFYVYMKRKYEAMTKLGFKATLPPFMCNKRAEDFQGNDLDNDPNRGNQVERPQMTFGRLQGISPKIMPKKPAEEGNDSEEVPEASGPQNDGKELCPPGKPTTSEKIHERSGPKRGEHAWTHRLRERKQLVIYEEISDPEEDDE
inactive: erlotinib -0.068 | [1] -0.078 | [2] -0.023 | [3] 0.038 | [4] 0.175 | [5] 0.044 | [6] -0.032 | [7] -0.035 | [8] -0.022 | [9] -0.004

TFB2M (UniProt Q9H5Q4)
inactive: erlotinib 0.007 | [1] 0.094 | [2] 0.037 | [3] -0.043 | [4] 0.016 | [5] 0.019 | [6] -0.022 | [7] -0.019 | [8] 0.002 | [9] 0.007

SLC4A2 (UniProt P04920)
inactive: erlotinib 0.015 | [1] 0.073 | [2] -0.062 | [3] 0.047 | [4] 0.076 | [5] 0.047 | [6] 0.043 | [7] -0.026 | [8] -0.023 | [9] 0.002

TIMM29 (UniProt Q9BSF4)
inactive: erlotinib 0.028 | [1] 0.042 | [2] 0.049 | [3] -0.025 | [4] 0.064 | [5] 0.018 | [6] -0.035 | [7] -0.024 | [8] 0.037 | [9] 0.011

STK38 (UniProt Q15208)
UniProt Q15208, sequence (Q15208 whole entry, looked up): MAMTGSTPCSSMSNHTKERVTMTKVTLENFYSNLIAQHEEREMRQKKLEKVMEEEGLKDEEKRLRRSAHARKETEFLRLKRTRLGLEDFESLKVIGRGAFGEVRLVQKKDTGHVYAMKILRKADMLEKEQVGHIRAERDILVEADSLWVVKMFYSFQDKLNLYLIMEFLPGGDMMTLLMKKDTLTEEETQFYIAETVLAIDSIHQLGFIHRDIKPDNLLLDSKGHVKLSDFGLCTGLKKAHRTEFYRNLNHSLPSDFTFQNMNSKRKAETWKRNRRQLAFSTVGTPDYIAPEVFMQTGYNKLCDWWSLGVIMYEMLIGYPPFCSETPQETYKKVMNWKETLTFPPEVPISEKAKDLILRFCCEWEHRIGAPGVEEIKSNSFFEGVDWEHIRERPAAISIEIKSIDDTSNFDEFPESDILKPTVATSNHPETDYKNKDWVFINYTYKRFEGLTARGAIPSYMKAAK
inactive: erlotinib 0.039 | [1] 0.138 | [2] 0.029 | [3] -0.021 | [4] 0.014 | [5] 0.079 | [6] 0.057 | [7] 0.049 | [8] -0.025 | [9] -0.05

TEX30 (UniProt Q5JUR7)
inactive: erlotinib 0.183 | [1] 0.165 | [2] -0.011 | [3] -0.013 | [4] 0.188 | [5] 0.025 | [6] -0.01 | [7] 0.046 | [8] -0.147 | [9] -0.029

SLC38A9 (UniProt Q8NBW4)
inactive: erlotinib 0.008 | [1] -0.023 | [2] -0.018 | [3] 0.02 | [4] 0.046 | [5] 0.063 | [6] -0.071 | [7] -0.011 | [8] -0.042 | [9] 0.055

STAT3 (UniProt P40763)
inactive: erlotinib -0.023 | [1] 0.147 | [2] 0.026 | [3] 0.007 | [4] 0.031 | [5] 0.031 | [6] 0.011 | [7] -0.001 | [8] -0.01 | [9] -0.036

SPCS2 (UniProt Q15005)
inactive: erlotinib -0.022 | [1] 0.015 | [2] 0.077 | [3] -0.043 | [4] 0.011 | [5] 0.029 | [6] -0.004 | [7] -0.08 | [8] -0.005 | [9] 0.001

SMCHD1 (UniProt A6NHR9)
active: [9] -0.564
inactive: erlotinib 0.006 | [1] 0.171 | [2] -0.272 | [3] 0.043 | [4] 0.325 | [5] 0.046 | [6] -0.007 | [7] -0.422 | [8] -0.153

TBK1 (UniProt Q9UHD2)
inactive: erlotinib -0.042 | [1] 0.009 | [2] 0.003 | [3] -0.048 | [4] 0.044 | [5] 0.026 | [6] -0.082 | [7] 0.009 | [8] 0.029 | [9] -0.105

SNX12 isoform 1 (UniProt Q9UMY4)
inactive: erlotinib 0.002 | [1] 0 | [2] 0.052 | [3] -0.019 | [4] 0.065 | [5] -0.01 | [6] 0.039 | [7] -0.064 | [8] 0.048 | [9] -0.034

TBC1D9B (UniProt Q66K14)
UniProt Q66K14, sequence (Q66K14 whole entry, looked up): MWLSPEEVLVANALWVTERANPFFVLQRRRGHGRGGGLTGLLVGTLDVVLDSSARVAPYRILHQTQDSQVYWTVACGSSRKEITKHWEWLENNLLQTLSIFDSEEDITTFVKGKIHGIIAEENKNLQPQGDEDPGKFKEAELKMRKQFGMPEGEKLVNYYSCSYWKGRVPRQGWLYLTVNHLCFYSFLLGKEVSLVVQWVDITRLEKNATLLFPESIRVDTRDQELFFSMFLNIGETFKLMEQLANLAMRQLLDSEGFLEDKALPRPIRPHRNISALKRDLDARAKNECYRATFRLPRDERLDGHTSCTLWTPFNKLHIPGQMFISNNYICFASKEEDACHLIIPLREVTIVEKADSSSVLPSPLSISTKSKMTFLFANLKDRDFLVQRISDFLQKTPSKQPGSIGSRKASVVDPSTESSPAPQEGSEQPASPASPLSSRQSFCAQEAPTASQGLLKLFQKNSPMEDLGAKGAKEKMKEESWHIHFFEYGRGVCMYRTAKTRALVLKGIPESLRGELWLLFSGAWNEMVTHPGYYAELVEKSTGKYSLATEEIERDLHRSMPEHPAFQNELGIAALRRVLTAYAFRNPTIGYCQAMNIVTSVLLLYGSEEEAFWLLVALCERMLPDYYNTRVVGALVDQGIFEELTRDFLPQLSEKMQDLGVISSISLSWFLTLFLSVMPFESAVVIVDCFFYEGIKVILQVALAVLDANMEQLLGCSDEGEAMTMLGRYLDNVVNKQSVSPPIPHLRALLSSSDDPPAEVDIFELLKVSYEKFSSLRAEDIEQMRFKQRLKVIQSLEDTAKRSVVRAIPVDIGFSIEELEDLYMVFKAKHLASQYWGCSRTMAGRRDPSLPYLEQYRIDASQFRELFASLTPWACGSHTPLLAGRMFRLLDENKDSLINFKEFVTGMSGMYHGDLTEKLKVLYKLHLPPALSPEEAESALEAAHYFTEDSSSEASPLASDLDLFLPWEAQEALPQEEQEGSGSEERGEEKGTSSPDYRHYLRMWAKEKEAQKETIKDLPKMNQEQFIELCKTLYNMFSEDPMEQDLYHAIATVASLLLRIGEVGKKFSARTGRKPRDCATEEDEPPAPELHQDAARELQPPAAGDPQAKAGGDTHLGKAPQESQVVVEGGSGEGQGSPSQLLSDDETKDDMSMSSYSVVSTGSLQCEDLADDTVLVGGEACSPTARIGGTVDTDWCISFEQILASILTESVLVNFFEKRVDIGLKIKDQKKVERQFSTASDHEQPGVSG
inactive: erlotinib 0.07 | [1] 0.001 | [2] -0.087 | [3] 0.072 | [4] 0.151 | [5] -0.092 | [6] -0.011 | [7] 0.021 | [8] -0.055 | [9] -0.058

THYN1 (UniProt Q9P016)
UniProt Q9P016, sequence (Q9P016 whole entry, looked up): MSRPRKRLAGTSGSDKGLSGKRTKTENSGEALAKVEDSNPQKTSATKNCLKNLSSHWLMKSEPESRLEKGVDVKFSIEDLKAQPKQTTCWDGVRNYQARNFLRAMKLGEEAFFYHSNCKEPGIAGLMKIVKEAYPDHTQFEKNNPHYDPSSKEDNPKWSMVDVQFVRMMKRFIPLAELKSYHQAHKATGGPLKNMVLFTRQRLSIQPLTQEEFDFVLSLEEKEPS
inactive: erlotinib -0.061 | [1] 0.007 | [2] -0.041 | [3] 0.125 | [4] 0 | [5] 0.006 | [6] -0.032 | [7] 0.145 | [8] -0.002 | [9] -0.037

SRSF3 (UniProt P84103)
UniProt P84103, sequence (P84103 whole entry, looked up): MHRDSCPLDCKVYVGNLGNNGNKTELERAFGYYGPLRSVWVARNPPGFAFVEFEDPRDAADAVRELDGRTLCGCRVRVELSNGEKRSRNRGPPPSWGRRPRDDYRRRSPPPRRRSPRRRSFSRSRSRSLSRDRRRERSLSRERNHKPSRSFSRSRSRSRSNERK
inactive: erlotinib -0.074 | [1] -0.03 | [2] -0.35 | [3] 0.053 | [4] -0.074 | [5] -0.009 | [6] -0.003 | [7] 0.006 | [8] 0.097 | [9] -0.107

ST3GAL2 (UniProt Q16842)
inactive: erlotinib 0.032 | [1] 0.07 | [2] -0.069 | [3] 0.009 | [4] -0.085 | [5] -0.052 | [6] -0.057 | [7] 0.045 | [8] -0.024 | [9] 0.108

SPINDOC (UniProt Q9BUA3)
inactive: erlotinib -0.013 | [1] -0.017 | [2] -0.01 | [3] -0.044 | [4] 0.036 | [5] 0.074 | [6] -0.063 | [7] -0.066 | [8] -0.129 | [9] 0.09

TK1 (UniProt P04183)
inactive: erlotinib -0.029 | [1] 0.004 | [2] 0.044 | [3] 0.017 | [4] -0.02 | [5] -0.012 | [6] -0.03 | [7] -0.011 | [8] -0.028 | [9] 0.046

TIMM13 (UniProt Q9Y5L4)
inactive: erlotinib 0.018 | [1] 0 | [2] 0.315 | [3] 0 | [4] 0.003 | [5] 0.111 | [6] 0.063 | [7] -0.005 | [8] -0.025 | [9] -0.006
